We go through 40 compounds from PubChem BioAssay (NCI).

Several values for one entry are separate records, joined by “and”; a condition that tells them apart may be missing. Equal entries are not always repeated. About 83,000 compounds went through this panel and 20% of them were active in at least one assay; those are over-represented in the sample as a whole.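 Assay: single dose, 48 h. Readout: percent growth (0 = no net growth; negative = cell death). Active: <10.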 Activity calls are given as the source filed them.

In this test the test system is MDA-MB-468 breast. Put plainly: NCI-60 one-dose screen, 48 h (100 = growth as untreated, 0 = no growth, -100 = all killed). As to conditions: 10 µM unless noted.
As to `O=S(=O)(NC1c2ccccc2C[C@H]1O)c1ccc(Cl)cc1Cl` (stereo not given in full), the growth is 85.7% (inactive). The result for `COc1cccc(C2CC(=O)Nc3cc4c(cc32)CCC4)c1OC` (stereo not given) reads -2.82% (active); that for `Cc1nc2ccccc2c(/C=C/c2ccc(Cl)cc2)c1C(=O)/C=C/c1ccc(F)cc1`, -16.5% (active). `CC/C(=C(/c1ccc(Cl)cc1)c1ccc(OCCN2CCOCC2)cc1)c1ccccc1`: the growth was 91% (inactive). The result for `CCN1CCN(c2cc(C)nc(N(CCCNc3ccnc4cc(Cl)ccc34)Cc3ccc4c(c3)OCO4)n2)CC1` reads -55.5% (active). The value for `OCC12CCCC(CO)(COC1)C2O` (stereo not given) was 109% (inactive); that for `C=C(C)[C@@H]1CC[C@]2(CO)CC[C@]3(C)[C@H](CC[C@@H]4[C@@](C)(CCCN)[C@H](C(=C)C)CC[C@]43C)[C@@H]12` was -71.4% (active). Regarding `NC(Cc1c[nH]c2ccccc12)C(=O)O` (stereo not given), the growth was 110% (inactive) and 112% (inactive). The result for `CCN(CC)CCN1CNC(=S)NC1` reads 99.7% (inactive); that for `CCCCCCCCn1ccc2cc(NC(=O)Cn3cc(CN4CCCC4)nn3)ccc21`, 16.1% (inactive). On to `Nc1nc2c(s1)CCc1c-2c(Br)n(Cc2ccccc2)c1Br`, for which the growth is 33.4% (inactive). Turning to `N/C(=N\OC(=O)c1ccccc1)C(Cc1ccccc1)C(=O)NOC(=O)c1ccccc1` (stereo not given), the growth is 66.1% (inactive).

For the compound `CC1(C)CC(=O)C2=C(C1)C(c1ccc(Cl)cc1)n1ncc(C#N)c1N2` (stereo not given), the growth was 105% (inactive). The result for `O=C1NN(c2ccccc2)C(c2cccnc2)=N/C1=C\c1cccnc1` reads 90% (inactive); that for `C[C@@H]1CN(c2ccc3ncc(C#Cc4cncc(C(=O)Nc5ccc(CN6CCN(C)CC6)c(C(F)(F)F)c5)c4)n3n2)C[C@H](C)O1`, -76.7% (active); that for `C=C(C)[C@@H]1CC[C@]2(C)[C@H](CC[C@@H]3[C@@H]([C@@](C)(O)CCC=C(C)C)CC[C@]32C)[C@@]1(C)CCC(=O)O`, 8.85% [100 µM] (active). The result for `COc1cc2cc3c(nc2cc1OC)CCN3Cc1ccc(NC(=O)Nc2cc(C(F)(F)F)cc(C(F)(F)F)c2)cc1` reads 52.9% (inactive); that for `Cn1cnc([N+](=O)[O-])c1Sc1ncnc2nc[nH]c12`, -4.47% (active) and 77.7% (inactive).

With `CC1(c2ccccc2)NC(=O)NC1=O` (stereo not given), the growth is 105% (inactive). The value for `CCN1C(=S)N(c2ccccc2)C2NC(=S)N(/N=C/C=C/c3ccccc3OC)C21` (stereo not given) was 6.55% (active). Regarding `COc1ccc(Nc2nc(SCC(C)C)nc(-c3ccc(F)cc3)c2C#N)cc1`, the growth is 32.6% (inactive). As to `O=C1c2ccccc2C(=O)c2cc(Cn3cc[n+](Cc4ccc5ccccc5c4)c3)ccc21`, the growth was -32.2% (active). The value for `C=CCN(/C=C/CN(CC=C)CC=C)CC=C` was 99.3% (inactive); that for `CCN1CCN(/C(=N\c2sc(-c3ccccc3)nc2-c2ccccc2)c2ccccc2)CC1` was 75.3% (inactive).

In the case of `O=C(Nc1sc2c(c1C(=O)O)CCCC2)c1cccc(C(F)(F)F)c1`, the growth is 68.2% (inactive).

Consider `[O-][n+]1ccccc1CCN(O)CCc1cccc[n+]1[O-]`, for which the growth was 110% (inactive). As for `O=c1cc(/C=N\Nc2nc(-c3ccc(Cl)cc3Cl)cs2)c2cc(Cl)ccc2o1`, the growth was 102% (inactive). Take `Cn1c(=O)c2c(nc(N3CCCC3)n2C)n(C)c1=O`: the growth was 99.5% (inactive).

For the compound `N#CCCc1c[nH]c2ccccc12`, the growth is 94.5% (inactive). `COc1cc2c(c(OC)c1OC)CCC(c1cccc(NC(=O)c3cccc(Br)c3)c1)O2` (stereo not given): the growth was 75.2% (inactive). `COC(CCP(=O)(c1ccccc1)c1ccccc1)(C(=O)c1ccccc1)c1ccccc1` (stereo not given): the growth was 54.7% (inactive).

For `CN(C)CCCNC(=O)c1cncnc1Nc1ccc(OCc2cccc(F)c2)c(Cl)c1`, the growth is -7.83% (active).

In the case of `COc1nc2ccccc2cc1/C=C1/C=C(c2ccccc2)NC1=O`, the growth is 29% (inactive). The result for `COc1ccccc1NC1=C(N2CCCCC2)C(=O)c2ccccc2C1=O` reads 65.9% (inactive); that for `O=S(=O)(NC1c2ccccc2Oc2ccccc21)c1cc(Cl)ccc1Cl`, 78.9% (inactive). With `CN1CCN(Cc2ccc(NC(=O)c3cncc(C#Cc4cnc(N)c5ncccc45)c3)cc2Cl)CC1`, the growth was 85.4% (inactive). With `O=C(N/N=C\c1ccc(F)cc1)c1ccc2nc(-c3ccc(Br)cc3)[nH]c2c1`, the growth is 34.7% (inactive). The result for `COc1ccc(/C=C2\SC(=O)N(CN3CCN(c4cc5c(cc4F)c(=O)c(C(=O)O)cn5C4CC4)CC3)C2=O)cc1` reads 108% (inactive); that for `N#CC1C=CN(CC(N)=O)c2ccc3cccnc3c21` (stereo not given), 96.2% (inactive); that for `CCCCNc1nc(NC(C)(C)C)nc(NC(C)(C)C)n1`, 78.5% (inactive).
